Assay outcomes (PubChem BioAssay)
TDP1 cell noCPT: qHTS for Inhibitors of human tyrosyl-DNA phosphodiesterase 1 (TDP1): qHTS in cells in absence of CPT; AID 686978, 2013; 420,000 tested, 15% active; DT40 Tdp1-/- hTDP1 cells, no CPT, ATP luminescence, 48 h; Potency, µM (highest dose often 46.2 µM), actives largely listed as inhibitors; note: nearly all actives have a fitted effect of over 55% in size
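Compound effects on proliferation are scored in DT40 Tdp1-/-;hTDP1 cells in the absence of CPT. ATP levels (CellTiter-Glo luminescence) are recorded after a ≥48 hr, 37 °C incubation.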
TDP1 cell CPT: DT40-hTDP1 cell growth loss with CPT; Potency, µM (top dose mostly 46.2 µM), hits mostly inhibitors; chicken DT40 Tdp1-/-;hTDP1 cells + 20 nM CPT, ATP luminescence, 48 h; 420,000 tested, 12% active; note: nearly all actives have a fitted effect of over 55% in size
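Chicken DT40 Tdp1-/- cells complemented with human TDP1, 400 cells/well, exposed to compounds plus 20 nM camptothecin for at least 48 h at 37 C; viability read as ATP content by CellTiter-Glo luminescence.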
IL-1B inflam inh: inflammasome signaling inhibition, IL-1 beta readout; THP-1 LPS/ATP IL-1B secretion, AlphaLISA, 16 h; active compounds read low; 360,000 tested, 4.7% active; activity change, % at 57.5 µM; in the data active = activity change below about -50%; inconclusive = mostly about -30% to -49%
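THP-1 cells pretreated 1 hr with compounds (up to 57.5 uM final), then stimulated with LPS (250 ng/mL final) plus ATP (1.25 mM final); secreted IL-1B measured by AlphaLISA after 16 hr, decreased signal indicating inhibition.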
HepG2 tox-1: counter-screen for TGF-b inhibitors: cytotoxicity in HepG2 cells. HepG2 CAGA-GFP viability, ATP luminescence, 18 h. 410,000 tested, 0.76% active. Potency, µM (series often up to 46.1 µM), actives largely listed as cytotoxic
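CellTiter-Glo luminescence gave cytotoxicity after 18 hours at 37 degrees C. The cells were HepG2 CAGA-GFP in 1% FBS DMEM, stimulated with 500 pg/mL TGF-beta after compound addition. %Activity was normalised to no-cell wells (complete cell-killing) and DMSO (no toxicity), and curves were fitted and classified.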
TDP1 block: blocks human tyrosyl-DNA phosphodiesterase 1. 350,000 tested, 0.28% active. recombinant TDP1, AlphaScreen DNA substrate cleavage. Q9NUW8. Potency, µM (top dose mostly 130 µM), usual class: inhibitors; note: nearly all actives have a fitted effect of over 40% in size
Target sequence (Q9NUW8 whole entry, looked up): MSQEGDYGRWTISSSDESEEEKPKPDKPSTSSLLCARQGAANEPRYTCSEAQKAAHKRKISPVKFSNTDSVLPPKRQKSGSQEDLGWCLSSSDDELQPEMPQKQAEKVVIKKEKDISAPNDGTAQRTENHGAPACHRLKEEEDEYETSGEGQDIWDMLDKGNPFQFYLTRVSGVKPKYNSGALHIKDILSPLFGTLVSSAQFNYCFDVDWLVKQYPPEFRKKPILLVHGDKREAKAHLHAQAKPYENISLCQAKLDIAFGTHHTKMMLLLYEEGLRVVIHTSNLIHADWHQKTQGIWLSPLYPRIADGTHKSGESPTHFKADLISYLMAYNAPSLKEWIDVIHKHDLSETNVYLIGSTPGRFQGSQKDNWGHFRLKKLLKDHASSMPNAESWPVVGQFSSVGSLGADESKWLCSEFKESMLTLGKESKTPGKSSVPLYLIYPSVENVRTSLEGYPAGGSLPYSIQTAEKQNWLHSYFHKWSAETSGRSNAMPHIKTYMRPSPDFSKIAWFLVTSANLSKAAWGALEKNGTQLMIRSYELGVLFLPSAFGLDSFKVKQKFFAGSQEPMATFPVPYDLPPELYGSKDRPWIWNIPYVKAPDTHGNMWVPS
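Signal: AlphaScreen proximity between streptavidin donor and anti-FITC acceptor beads on intact substrate. Reaction: Tdp1 1 nM, substrate 15 nM final, 5 min RT after 15 min compound preincubation.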
TGFb SMAD3 inh: inhibitors of TGF-b signaling; HepG2 CAGA-GFP TGF-b/SMAD3 reporter, GFP fluorescence, 18 h; TGF-beta stimulated, 500 pg/mL final; Potency, µM (series often up to 46.1 µM), hits mostly inhibitors; 410,000 tested, 1.2% active; AID 588855; note: nearly all actives have a fitted effect of over 65% in size
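Cell-based qHTS in HEPG2 carrying a CAGA-GFP Smad reporter; compounds added before 500 pg/mL final TGF-beta, 18 h incubation at 37 degrees C, GFP fluorescence quantified per cell by imaging cytometry.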
TGFb confirm: TGF-b pathway inhibition, cherry-pick retest; shares compounds with TGFb SMAD3 inh; HepG2 CAGA-GFP TGF-b reporter, GFP fluorescence, 18 h; cells stimulated with TGF-beta, 500 pg/mL; Potency, µM (top dose mostly 46.1 µM), hits mostly inhibitors; 1,600 tested, 63% active; AID 720534; note: nearly all actives have a fitted effect of over 65% in size
HepG2 tox-2: counter-screen for TGF-b inhibitors: cytotoxicity in HepG2 cells. shares compounds with TGFb SMAD3 inh. HepG2 CAGA-GFP viability, ATP luminescence, 18 h; cells stimulated with TGF-beta, 500 pg/mL. AID 720535. Potency, µM (top dose mostly 46.1 µM), most hits filed as inhibitors. 1,600 tested, 27% active; note: nearly all actives have a fitted effect of over 70% in size
TGFb CCL64 inh: orthogonal confirmation of TGF-b inhibitors in CCL64 cells. shares compounds with TGFb SMAD3 inh. CCL64 CAGA-GFP reporter, TGF-b stimulated, GFP fluorescence, 18 h. Potency, µM (series often up to 46.1 µM), most hits filed as inhibitors. 1,600 tested, 41% active. AID 720536; note: nearly all actives have a fitted effect of over 65% in size
TGFb COP inh: blocks TGF-b signaling in HepG2 COP reporter; shares compounds with TGFb SMAD3 inh; Potency, µM (series often up to 46.1 µM), most hits filed as inhibitors; HepG2 COP-GFP TGF-b reporter, GFP fluorescence, 18 h; cells stimulated by added recombinant TGF-beta; 1,600 tested, 3% active; note: nearly all actives have a fitted effect of over 70% in size
Large screens that a line does not name were inactive (follow-up assays come after a bar, where shown). Rows were chosen to be rich in hits. Some 18% of all compounds tested hit in one or more screens of this group. Unless noted, calls come from the whole dose curve; as a rule, active = well fitted curve in the direction sought with a large enough effect; inconclusive = small, poorly fitted or top-dose-only effect, or another doubt; inactive = no such curve, though single readings can be large; an effect the other way counts as inactive or inconclusive.

O=C(CN1CCN(S(=O)(=O)c2ccc3ccccc3c2)CC1)Nc1ccc(N2CCOCC2)cc1	none
COc1ccccc1NS(=O)(=O)c1cc(NC(=O)Nc2ccccc2)ccc1N1CCCCC1	TDP1 cell noCPT 18µM, TDP1 cell CPT 18µM, TGFb SMAD3 inh 11µM | TGFb confirm 7.3µM | HepG2 tox-2 inactive | TGFb CCL64 inh inconclusive | TGFb COP inh inactive
Cc1ccc(-c2nc(CS(=O)(=O)CC(=O)NCCCN3CCOCC3)c(C)o2)cc1	none
CCc1ccc(NC(=O)CSC2=Nc3ccccc3C3=NC(CC(=O)NCc4ccccc4)C(=O)N23)cc1 (centres undefined)	none (no result: IL-1B inflam inh)
CN(C)C(=O)c1cccc(-c2cnc3c(NC=O)cc(-c4ccccc4Cl)cn23)c1	TDP1 cell noCPT 5.2µM, TDP1 cell CPT 2.6µM, IL-1B inflam inh -53, TGFb SMAD3 inh 13µM (no result: TDP1 block) | TGFb confirm 16µM | HepG2 tox-2 inactive | TGFb CCL64 inh inconclusive | TGFb COP inh inactive
O=[N+]([O-])c1c(Nc2ccc(O)cc2)cc(Cl)c2nonc12	TDP1 cell noCPT 1.3µM, TDP1 cell CPT 1.3µM, IL-1B inflam inh -101, HepG2 tox-1 5µM, TGFb SMAD3 inh 2.8µM (no result: TDP1 block) | TGFb confirm 3.3µM | HepG2 tox-2 3.7µM | TGFb CCL64 inh 2.9µM | TGFb COP inh 4.6µM
CC(C)(O)C#Cc1ccc([C@@H]2C[C@H]3CN(c4ccccc4)C(=O)[C@]34CCCN24)s1	TDP1 cell noCPT inconclusive, IL-1B inflam inh -72, TGFb SMAD3 inh 2.2µM | TGFb confirm 0.73µM | HepG2 tox-2 inconclusive | TGFb CCL64 inh 5.2µM | TGFb COP inh inactive
O=C(CSc1nc2ccccc2[nH]1)NC1CCS(=O)(=O)C1 (centres undefined)	none
S=C(Nc1ccc(Cl)cc1)NC1CCCCC1	TDP1 cell noCPT inconclusive, TDP1 cell CPT inconclusive, TGFb SMAD3 inh inconclusive
O=C(CCOc1ccccc1)Nc1ccccc1F	none (no result: TDP1 block)
COC(=O)c1ccc(NC(=O)CNCc2ccncc2)cc1	TDP1 cell noCPT inconclusive, TDP1 cell CPT inconclusive
Cn1c(=O)oc2cc(S(=O)(=O)N3CCN(c4ccccc4F)CC3)ccc21	none
CN(C)CCNC(=O)c1cccc(-c2cnc3c(NC=O)cc(-c4ccc(C(=O)N5CCOCC5)cc4)cn23)c1	none (no result: TDP1 block)
COc1cccc(CN2CCC2(C)C(=O)Nc2cccc3cccnc23)c1F (centres undefined)	TDP1 cell noCPT 18µM, TDP1 cell CPT inconclusive, TGFb SMAD3 inh 10µM (no result: TDP1 block) | TGFb confirm inconclusive | HepG2 tox-2 inactive | TGFb CCL64 inh inconclusive | TGFb COP inh inactive
CC1=C(C(=O)N(C(C)C)C(C)C)CC(CC(=O)NC(c2ccccc2)c2ccccc2)C(=O)N1Cc1ccc(C(C)(C)C)cc1 (centres undefined)	TDP1 cell noCPT inconclusive, TDP1 cell CPT inconclusive, IL-1B inflam inh -59, TGFb SMAD3 inh 18µM (no result: TDP1 block) | TGFb confirm 9.2µM | HepG2 tox-2 inactive | TGFb CCL64 inh inconclusive | TGFb COP inh inactive
CC(C)C[C@H]1CNC(=S)N1C[C@H]1CCCN1C[C@H](Cc1ccc(O)cc1)N1C[C@H](CC(C)C)N(CC2CCCCCC2)C1=S	TDP1 cell noCPT 21µM, TDP1 cell CPT 16µM, IL-1B inflam inh inconclusive, TGFb SMAD3 inh 6.3µM (no result: TDP1 block) | TGFb confirm 4.6µM | HepG2 tox-2 inconclusive | TGFb CCL64 inh 10µM | TGFb COP inh inactive
CC(C)C[C@H](NC(=O)c1nc[nH]c1C(=O)N[C@@H](CCCCNC(=O)OC(C)(C)C)C(=O)OC(C)(C)C)C(=O)OC(C)(C)C	TDP1 cell noCPT 21µM, TDP1 cell CPT 21µM, TGFb SMAD3 inh 18µM | TGFb confirm 8.2µM | HepG2 tox-2 inactive | TGFb CCL64 inh 21µM | TGFb COP inh inactive
COC(=O)c1ccc2nc(-c3ccc(OC)c(OC)c3)c(Cc3ccccc3OC)n2c1	TDP1 cell noCPT inconclusive, TDP1 cell CPT inconclusive, TGFb SMAD3 inh inconclusive (no result: TDP1 block)
CCOc1ccc(S(=O)(=O)N2CCC(C(=O)OC(C)C(=O)N(C)C3CCCCC3)CC2)cc1 (centres undefined)	TGFb SMAD3 inh inconclusive
CC(C)C[C@H]1CNC(=S)N1CC1CCCN1C[C@H](Cc1ccccc1)N1C[C@H](Cc2ccc(O)cc2)N(CC2CCCCC2)C1=S (some centres undefined)	TDP1 cell noCPT inconclusive, TDP1 cell CPT inconclusive, IL-1B inflam inh inconclusive, TGFb SMAD3 inh 8.9µM (no result: TDP1 block) | TGFb confirm 6.5µM | HepG2 tox-2 inactive | TGFb CCL64 inh 21µM | TGFb COP inh inactive
Cc1ccc(OC(C)C(=O)Nc2ccncc2)cc1C (centres undefined)	TDP1 cell noCPT inconclusive, TDP1 cell CPT inconclusive, TGFb SMAD3 inh 10µM (no result: TDP1 block) | TGFb confirm inconclusive | HepG2 tox-2 inconclusive | TGFb CCL64 inh inactive | TGFb COP inh inactive
COc1ccccc1C(=O)NCCC(=O)N1CCN(S(=O)(=O)c2ccccc2C(F)(F)F)CC1	TDP1 cell CPT inconclusive, TGFb SMAD3 inh inconclusive
Cc1ccc(N(C)C(=O)c2cc(S(=O)(=O)N3CCOCC3)cn2C)cc1	none (no result: IL-1B inflam inh)
Cc1cccc(C)c1OCc1nnc(SCC(=O)Nc2ccc(N3CCOCC3)cc2)o1	none
O=C(Nc1ccc(Cl)c(Cl)c1)Nc1ccc(N2CCCC2)c(S(=O)(=O)Nc2ccccc2Cl)c1	TDP1 cell noCPT 4.1µM, TDP1 cell CPT 3.3µM, IL-1B inflam inh -52, TGFb SMAD3 inh 3.2µM | TGFb confirm 4.6µM | HepG2 tox-2 7.3µM | TGFb CCL64 inh 0.58µM | TGFb COP inh inactive
CC(C)C[C@H]1CNC(=S)N1C[C@H]1CCCN1C[C@H](Cc1ccccc1)N1C[C@H](Cc2ccc(O)cc2)N(CC2CCCCCC2)C1=S	TDP1 cell noCPT 13µM, TDP1 cell CPT 15µM, TGFb SMAD3 inh 10µM (no result: TDP1 block) | TGFb confirm 18µM | HepG2 tox-2 inconclusive | TGFb CCL64 inh inconclusive | TGFb COP inh inactive
